# Test results: the supplement of paper PMC8728848
# Many of the other results were omitted from the sample, so the strongest signals are more common in it than they were.
# B1: B936 (Bifidobacterium sp) (protein)
# chain: MKNWKKAIALVASAAALVSVAACGPSNAGGSSDSGKKTVGFVAVGPEGGFRTANEKDIQKAFEDAGFDLTYSPTQNNDQQKQIQAFNKFVNDEVDAIILSSTEDSGWDDSLKKAAEAEIPVFTVDRNVDVKDAEAKKAIVAHIGPSNVWCGEQAAEFVNKNFPDGANGFILEGPAGLSVVKDRGTGWGNKVASNVKVLESQSANWSTDEAKTVTAGLLDKYKSDNPQFIFAQNDEMGLGAAQAVDAAGLKGKVKIITIDGTKNALQALVDGDLSYVIEYNPIFGKETAQAVKDYLDGKTVEKDIEIESKTFDAASAKEALDNNTRAY
# How the values were obtained:
# Assay in all cases: glycan array binding signal (z-score within array); higher = stronger binding
# Details in all cases: glycan notation: IUPAC condensed, linker removed
# [1] = target: Gal(b1-4)GlcNAc(b1-2)[Gal(b1-4)GlcNAc(b1-6)]Man(a1-6)[GlcNAc(b1-4)][Gal(b1-4)GlcNAc(b1-2)Man(a1-3)]Man(b1-4)GlcNAc(b1-4)GlcNAc
# Summary of the method: (§1)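 Negative Z-scores can be read as non-binding. The Z-score is calculated within each array and then averaged across arrays of one protein sequence at different concentrations or buffers and across linkers. Arrays, 3228 in all, were curated from the Consortium for Functional Glycomics database and kept only where the protein sequence was available.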
# [2] = target: Gal(b1-4)GlcNAc(b1-3)Gal(b1-4)Glc
# Summary of the method: as §1
# [3] = target: Gal(b1-4)GlcNAc(b1-6)[Gal(b1-3)]GalNAc
# Summary of the method: as §1
# Gal3S(b1-3)GlcNAc = target: Gal3S(b1-3)GlcNAc
# Summary of the method: as §1
# Gal6S(b1-4)GlcNAc6S = target: Gal6S(b1-4)GlcNAc6S
# Summary of the method: as §1
# [4] = target: GalNAc(b1-4)GlcNAc(b1-2)Man(a1-3)[GalNAc(b1-4)GlcNAc(b1-2)Man(a1-6)]Man(b1-4)GlcNAc(b1-4)GlcNAc
# Summary of the method: as §1
# GlcA(b1-3)Gal = target: GlcA(b1-3)Gal
# Summary of the method: as §1
# [5] = target: GlcNAc(a1-3)Gal(b1-4)GlcNAc
# Summary of the method: as §1
# [6] = target: GlcNAc(b1-3)Gal(b1-4)GlcNAc(b1-3)Gal(b1-4)GlcNAc(b1-2)Man(a1-3)[GlcNAc(b1-3)Gal(b1-4)GlcNAc(b1-3)Gal(b1-4)GlcNAc(b1-2)Man(a1-6)]Man(b1-4)GlcNAc(b1-4)GlcNAc
# Summary of the method: as §1
# [7] = target: GlcNAc(b1-3)Gal(b1-4)GlcNAc(b1-3)Gal(b1-4)GlcNAc(b1-3)Gal(b1-4)GlcNAc(b1-3)Gal(b1-4)GlcNAc(b1-2)Man(a1-3)[GlcNAc(b1-3)Gal(b1-4)GlcNAc(b1-3)Gal(b1-4)GlcNAc(b1-3)Gal(b1-4)GlcNAc(b1-3)Gal(b1-4)GlcNAc(b1-2)Man(a1-6)]Man(b1-4)GlcNAc(b1-4)GlcNAc
# Summary of the method: as §1
# [8] = target: GlcNAc(b1-3)Gal(b1-4)GlcNAc(b1-3)GalNAc
# Summary of the method: as §1
# [9] = target: GlcNAc(b1-6)Gal(b1-4)GlcNAc
# Summary of the method: as §1
# Man(a1-3)[Man(a1-6)]Man = target: Man(a1-3)[Man(a1-6)]Man
# Summary of the method: as §1
# [10] = target: Neu5Ac(a2-3)Gal(b1-3)GlcNAc(b1-2)Man
# Summary of the method: as §1
# [11] = target: Neu5Ac(a2-3)Gal(b1-3)[Fuc(a1-4)]GlcNAc(b1-3)Gal(b1-4)[Fuc(a1-3)]GlcNAc
# Summary of the method: as §1
# [12] = target: Neu5Ac(a2-3)Gal(b1-4)GlcNAc(b1-2)[Neu5Ac(a2-3)Gal(b1-4)GlcNAc(b1-4)]Man(a1-3)[GlcNAc(b1-4)][Neu5Ac(a2-3)Gal(b1-4)GlcNAc(b1-2)[Neu5Ac(a2-3)Gal(b1-4)GlcNAc(b1-6)]Man(a1-6)]Man(b1-4)GlcNAc(b1-4)GlcNAc
# Summary of the method: as §1
# [13] = target: Neu5Ac(a2-3)Gal(b1-4)GlcNAc(b1-2)[Neu5Ac(a2-3)Gal(b1-4)GlcNAc(b1-4)]Man(a1-3)[GlcNAc(b1-4)][Neu5Ac(a2-3)Gal(b1-4)GlcNAc(b1-4)Man(a1-6)]Man(b1-4)GlcNAc(b1-4)GlcNAc
# Summary of the method: as §1
# [14] = target: Neu5Ac(a2-6)Gal(b1-4)GlcNAc(b1-2)Man(a1-6)Man(b1-4)GlcNAc(b1-4)GlcNAc
# Summary of the method: as §1
# [15] = target: Neu5Ac(a2-6)Gal(b1-4)GlcNAc(b1-2)Man(a1-6)[Gal(b1-4)GlcNAc(b1-2)Man(a1-3)]Man(b1-4)GlcNAc(b1-4)GlcNAc
# Summary of the method: as §1
# [16] = target: Neu5Ac(a2-6)Gal(b1-4)GlcNAc(b1-3)GalNAc
# Summary of the method: as §1
# [17] = target: Neu5Ac(a2-8)Neu5Ac(a2-3)[GalNAc(b1-4)]Gal(b1-4)Glc
# Summary of the method: as §1
# [18] = target: Neu5Ac9Ac(a2-3)Gal(b1-3)GlcNAc
# Summary of the method: as §1
# [19] = target: Neu5Gc(a2-3)Gal(b1-3)[Fuc(a1-4)]GlcNAc
# Summary of the method: as §1
# [20] = target: Neu5Gc(a2-3)Gal(b1-4)[Fuc(a1-3)]GlcNAc
# Summary of the method: as §1
binder,measurement,setting,value
B1,glycan array binding signal (z-score),[1],-0.558
same,glycan array binding signal (z-score),[2],3.24
same,glycan array binding signal (z-score),[3],0.173
same,glycan array binding signal (z-score),Gal3S(b1-3)GlcNAc,0.121
same,glycan array binding signal (z-score),Gal6S(b1-4)GlcNAc6S,0.127
same,glycan array binding signal (z-score),[4],3.25
same,glycan array binding signal (z-score),GlcA(b1-3)Gal,-0.516
same,glycan array binding signal (z-score),[5],0.799
same,glycan array binding signal (z-score),[6],0.824
same,glycan array binding signal (z-score),[7],-0.371
same,glycan array binding signal (z-score),[8],-0.806
same,glycan array binding signal (z-score),[9],-0.106
same,glycan array binding signal (z-score),Man(a1-3)[Man(a1-6)]Man,-0.318
same,glycan array binding signal (z-score),[10],0.307
same,glycan array binding signal (z-score),[11],0.193
same,glycan array binding signal (z-score),[12],-0.471
same,glycan array binding signal (z-score),[13],0.275
same,glycan array binding signal (z-score),[14],0.197
same,glycan array binding signal (z-score),[15],-0.37
same,glycan array binding signal (z-score),[16],2.06
same,glycan array binding signal (z-score),[17],-0.488
same,glycan array binding signal (z-score),[18],-0.521
same,glycan array binding signal (z-score),[19],0.081
same,glycan array binding signal (z-score),[20],-0.593
